In PubChem BioAssay AID1851 (National Center for Advancing Translational Sciences (NCATS), 2009) one finds activity, negative = inhibition and AC50 data, which are given here for 87 compounds.

Hit rate of the full screen: of about 16,000 compounds, about 5,100 (32%) were called active. Roughly 25% stayed inconclusive and do not appear here. The call rests on the fitted dose curve; in most records, active means well fitted curve in the direction sought with a large enough effect; inconclusive means small, poorly fitted or top-dose-only effect, or effect the other way; inactive means no such curve, though single readings can be large or run the other way. Some of the results follow.
On the % scale 0 is the no-effect control and ±100 the full control effect.

The test deals with Cytochrome P450 3A4 (Homo sapiens) (UniProt P08684). The test is described as follows: Cytochrome panel assay with activity outcomes. The conditions noted are these: recombinant CYP, pro-luciferin dealkylation, luminescence, p450-cyp3a4; series mostly up to 57.1 µM.
Cytochrome P450 3A4 (Homo sapiens), sequence (P08684 whole entry, looked up): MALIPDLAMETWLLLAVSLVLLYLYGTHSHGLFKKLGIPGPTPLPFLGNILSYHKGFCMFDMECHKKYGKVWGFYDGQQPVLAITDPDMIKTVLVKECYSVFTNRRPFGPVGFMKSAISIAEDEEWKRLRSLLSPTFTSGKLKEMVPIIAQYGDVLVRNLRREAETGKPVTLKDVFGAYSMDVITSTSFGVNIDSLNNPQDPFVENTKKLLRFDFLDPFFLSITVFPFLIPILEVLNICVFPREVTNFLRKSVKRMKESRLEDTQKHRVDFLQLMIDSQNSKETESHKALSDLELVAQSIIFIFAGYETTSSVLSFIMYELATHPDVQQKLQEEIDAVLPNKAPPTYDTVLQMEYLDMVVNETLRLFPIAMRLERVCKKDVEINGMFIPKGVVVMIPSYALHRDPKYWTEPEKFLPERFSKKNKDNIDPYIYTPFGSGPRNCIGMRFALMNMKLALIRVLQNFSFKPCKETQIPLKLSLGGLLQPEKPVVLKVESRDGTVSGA
Turning to `COC(=O)C/C=C\[C@H](C)[C@H](CO)NS(=O)(=O)c1ccc(C)cc1`, the activity, negative = inhibition was -5.02% [at 11.4 µM] (inactive).

Consider `Nc1c(S(N)(=O)=O)cc(S(N)(=O)=O)cc1S(N)(=O)=O`, for which the activity, negative = inhibition is -3.99% [at 11.4 µM] (inactive).

Turning to `COc1cccc(/C=c2/s/c(=C(\C#N)C(=O)N3CCOCC3)n(-c3ccccc3)c2=O)c1`, the AC50 result was “inactive”.

As to `O=C(O)c1c(-c2c3ccc(=O)cc-3oc3cc(O)ccc23)cc2ccccc2c1-c1ccccc1`, the activity, negative = inhibition was -8.67% [at 11.4 µM] (inactive).

Take `COc1ccccc1NCc1nnc(SCC(=O)N/N=C/c2ccco2)n1-c1ccc(Cl)cc1Cl`: the AC50 was 5.01 µM (active).

Take `COc1ccc(C2C3=C(CC(C)(C)CC3=O)Oc3ncn(CC(C)C)c(=N)c32)cc1` (configuration not stated): the AC50 was 12.6 µM (active).

Take `Cc1ccc(N(CCC#N)C(=O)CSc2ccc3c(c2)OCCO3)cc1`: the AC50 is 15.8 µM (active).

Take `Cc1cccc(CNc2ncnc3ccc(-c4cccnc4)cc23)c1`: the AC50 was 1 µM (active).

Take `CC(=O)c1cccc(NS(=O)(=O)c2ccc(N/C=C\C(=O)c3ccc(F)cc3)cc2)c1`: the concentration at half-maximal activity (AC50) is 0.708 µM (active).

On to `CC(=O)N/N=C/c1cc([N+](=O)[O-])ccc1OCCOc1ccccc1`, for which the AC50 entry was “inactive”.

With `N[C@H](C(=O)O)c1cccc(O)c1`, the AC50 result was “inactive”.

In the case of `COc1ccc(C(=O)N/N=C/c2cccc3cccnc23)cc1`, the AC50 is 22.4 µM (active).

For the compound `COC(=O)C1=C(NC(=O)c2ccc(C)c(C)c2)CCS1`, the half-maximal activity concentration (AC50) is 28.2 µM (active).

`COC(=O)CNC(=O)CN1C(=O)N(c2ccc(Cl)cc2)C(N(O)C(=O)Nc2ccc(Cl)cc2)C1(C)C` (configuration not stated): the concentration at half-maximal activity (AC50) was 4.47 µM (active).

For the compound `Cc1cc(C(=O)CC#N)c(C)n1CC(F)(F)F`, the AC50 was 3.16 µM (active).

In the case of `CCOC(=O)c1cc(-c2ccccc2)sc1NC(=O)c1ccc(OC)cc1`, the AC50 entry is “inactive”.

In the case of `O=C(NCC1CCCO1)C(c1cccnc1)N(C(=O)Cc1cccs1)c1ccccc1` (configuration not stated), the AC50 is 3.98 µM (active).

For the compound `CCC(C)NC(=O)C1c2cc(OC)c(OC)cc2C(=O)N(C)C1c1cccs1` (configuration not stated), the half-maximal activity concentration (AC50) is 5.62 µM (active).

Consider `COc1cc(C)ccc1OCCOc1cc(C)ccc1Cl`, for which the activity, negative = inhibition was 5.86% [at 2.29 µM] (inactive).

On to `C=CCSc1nc(Oc2ccccc2)c2sccc2n1`, for which the concentration at half-maximal activity (AC50) was 10 µM (active).

In the case of `CC1CCN(CCCn2c(=S)[nH]c3ccc(N4CCOCC4)cc3c2=O)CC1`, the AC50 entry was “inactive”.

Regarding `O=C1[C@H]2[C@H]3[C@H](O)[C@H](O)C/C(=N/OCc4ccccc4)[C@@H]3CC[C@@H]2C(=O)N1C[C@@H]1CCCO1`, the activity, negative = inhibition was -20.3% [at 11.4 µM] (inactive).

In the case of `O=C(O)[C@@H](O)[C@@H](O)[C@@H](O)[C@@H](O)c1nc2ccccc2s1`, the activity, negative = inhibition was -23.6% [at 11.4 µM] (inactive).

In the case of `COc1ccccc1-c1nc(NCc2ccccc2)c2ccccc2n1`, the AC50 was 3.98 µM (active).

`O=C(c1ccncc1)N1CCC2(CC1)CN(Cc1cc(C(F)(F)F)cc(C(F)(F)F)c1)C2`: the concentration at half-maximal activity (AC50) is 5.01 µM (active).

As for `CCCN(CCC)C(=O)[C@@H](CCC(=O)O)NC(=O)c1ccccc1`, the AC50 result is “inactive”.

For `Cn1ncc(Cl)c1C(=O)Nc1cccnc1`, the AC50 entry was “inactive”.

In the case of `CCC(=O)[C@@]1(C)[C@H](C)C[C@@H]2[C@@H]3CCC4=CC(=O)C=C[C@@]4(C)[C@H]3[C@H](O)C[C@]21C`, the activity, negative = inhibition is -6.68% [at 25.6 µM] (inactive).

As for `CCOc1ccc(N2C(=O)CS/C2=N/NC(=O)COc2ccc3ccccc3c2)cc1`, the AC50 was 0.891 µM (active).

In the case of `Cc1cccc(C(=O)NNC(=O)C2CCCO2)c1` (configuration not stated), the AC50 result is “inactive”.

Regarding `CC(C)n1nnnc1SCC(=O)c1ccc2c(c1)OCCO2`, the AC50 result was “inactive”.

Consider `CCOC(=O)C(NC(=O)CC)(Nc1sc2c(c1C(=O)OC)CCN(C)C2)C(F)(F)F` (configuration not stated), for which the half-maximal activity concentration (AC50) was 12.6 µM (active).

Consider `CCOC(=O)c1cc(NC(=O)c2ccc(OC)cc2)c(=O)oc1-c1ccccc1`, for which the AC50 entry was “inactive”.

As for `CCOc1ccccc1NC(=O)CN1CCC(NC(=O)c2ccccc2)CC1`, the AC50 result is “inactive”.

For the compound `CS(=O)(=O)Nc1cccc(-c2nc(NCc3ccccc3)c3ccccc3n2)c1`, the AC50 was 3.16 µM (active).

As to `CS(=O)(=O)Nc1cccc(-c2ccc3ncnc(N4CCOCC4)c3c2)c1`, the half-maximal activity concentration (AC50) was 7.94 µM (active).

For the compound `CC(=O)Nc1ccccc1C(=O)C(=O)O`, the AC50 result is “inactive”.

Consider `CN(Cc1ccco1)c1cc(-c2ccoc2)ncn1`, for which the AC50 entry is “inactive”.

On to `c1csc(CNc2ncncc2-c2ccc3c(c2)OCO3)c1`, for which the AC50 result is “inactive”.

With `Cc1ccc(C)c(S(=O)(=O)N2CCC(c3nc4c(nnn4Cc4ccc(F)cc4)c(=O)[nH]3)CC2)c1`, the AC50 is 6.31 µM (active).

With `COc1ccccc1CNc1cc(-c2cccnc2)ncn1`, the AC50 was 0.631 µM (active).

For `CCC(=S)/C=C1\Sc2ccccc2N1CCCS(=O)(=O)O`, the AC50 result is “inactive”.

For the compound `CC(=O)c1cccc(NC(=O)Oc2ccccc2)c1`, the AC50 entry is “inactive”.

As to `CCOc1ccc(S(=O)(=O)NCc2ccc(F)cc2)c2cccnc12`, the AC50 was 15.8 µM (active).

As to `CCOC(=O)c1c(NC(=O)CSc2nnc(C)s2)sc2c1CCCCC2`, the activity, negative = inhibition was -23.9% [at 2.29 µM] (inactive).

Turning to `CCN(CC)CCOc1ccc2nc(N(C)C)sc2c1`, the AC50 result was “inactive”.

Turning to `Cc1ccc(-c2[nH]n3c(=O)c4c(nc3c2C)CCCC4)cc1`, the concentration at half-maximal activity (AC50) is 8.91 µM (active).

Regarding `O=C(O)C1CCCCC1C(=O)Nc1cc(Cl)ccc1Cl` (configuration not stated), the AC50 entry is “inactive”.

`COc1ccc(/C=N/NC(=O)CCCC(=O)NC2CCCCC2)cc1`: the AC50 was 12.6 µM (active).

In the case of `CC(=O)NC(Cc1ccc(F)cc1)C(=O)O` (configuration not stated), the AC50 entry was “inactive”.

On to `CC(C)(CCc1nc2ccccc2[nH]1)C(=O)O`, for which the activity, negative = inhibition is -1.06% [at 11.4 µM] (inactive).

On to `COC(=O)c1c(NC(=O)C(C)(C)C)sc2c1C(C(=O)OC)CC2` (configuration not stated), for which the AC50 entry is “inactive”.

Take `CN[C@@H]1[C@H](O[C@@H]2O[C@H](CO)[C@@H](N)[C@H](O)[C@@H]2O)O[C@H]2C[C@@H](N)[C@@H](O[C@H]3[C@@H](O)[C@H](O)[C@H](N)C[C@@H]3N)O[C@H]2[C@H]1O`: the AC50 result was “inactive”.

In the case of `CS(=O)(=O)Nc1cccc(-c2cncnc2Nc2ccc(F)cc2)c1`, the AC50 was 0.316 µM (active).

Regarding `COCCNc1nc(-c2ccc(N(C)C)cc2)nc2ccccc12`, the half-maximal activity concentration (AC50) was 12.6 µM (active).

Consider `CCn1c2ccccc2c2cnc(N=CN(C)C)c(C#N)c21`, for which the AC50 was 7.94 µM (active).

With `CCC(=O)OCC(=O)[C@@]1(OC(=O)CC)[C@H](C)C[C@@H]2[C@H]3CCC4=CC(=O)C=C[C@]4(C)[C@]3(Cl)[C@@H](O)C[C@@]21C`, the activity, negative = inhibition is -13.1% [at 25.6 µM] (inactive).

For the compound `COc1ccc(NC(=O)c2cc(-c3cccnc3)nc3ccc(C)cc23)cc1OC`, the AC50 was 1.41 µM (active).

`c1ccc(C[n+]2cccc(-c3cc4ccccc4[nH]3)c2)cc1`: the activity, negative = inhibition is -7.36% [at 11.4 µM] (inactive).

Turning to `CCN(CC)CC[n+]1ccc2c(C)c3[nH]c4ccccc4c3c(C)c2c1`, the activity, negative = inhibition was -16.9% [at 11.4 µM] (inactive).

`COc1ccc(NC(=O)C2(c3ccc(NC(=O)c4ccc(C)cc4)cc3)CCCC2)cc1`: the AC50 entry was “inactive”.

Take `COCCCn1nnnc1SCC(=O)N1CCCC1`: the AC50 entry is “inactive”.

Take `CN(C)c1ccc(-c2nc3n(n2)C(c2cccnc2)C2=C(CC(C)(C)CC2=O)N3)cc1` (configuration not stated): the AC50 was 2.24 µM (active).

With `CO[C@]1(NC(=O)[C@H](C(=O)O)c2ccc(O)cc2)C(=O)N2C(C(=O)O)=C(CSc3nnnn3C)CO[C@H]21`, the AC50 result is “inactive”.

`Cc1ccccc1CS(=O)(=O)Cc1ccc(C(=O)NCc2cccnc2)o1`: the AC50 was 0.891 µM (active).

As to `O=C(CSc1nc2ccccc2s1)N1c2ccccc2Sc2ccc(C(F)(F)F)cc21`, the half-maximal activity concentration (AC50) was 6.31 µM (active).

Take `COc1ccc2oc(-c3ccc(C)c(NC(=O)c4ccc(N5CCOCC5)c([N+](=O)[O-])c4)c3)nc2c1`: the concentration at half-maximal activity (AC50) was 6.31 µM (active).

As for `CN(CCOc1ccc(C[C@H](Nc2ccccc2C(=O)c2ccccc2)C(=O)O)cc1)c1ccccn1`, the AC50 is 10 µM (active).

Regarding `O=S(=O)(O)c1cc(O)c2c(O)c(N=Nc3cccc4ccccc34)c(S(=O)(=O)O)cc2c1`, the activity, negative = inhibition is -11.8% [at 11.4 µM] (inactive).

As for `CCCCCn1c(SCc2ccncc2)nc2cc(C(=O)NCc3ccco3)ccc2c1=O`, the AC50 was 0.794 µM (active).

Consider `CSc1nnc2c(n1)OC(C)N(C(=O)c1ccccc1)c1ccccc1-2` (configuration not stated), for which the AC50 result is “inactive”.

In the case of `CC(C)NC(=O)N1CCC2(CC1)CCN(C(=O)c1cnccn1)CC2`, the AC50 entry was “inactive”.

For `CS(=O)(=O)Nc1cccc(-c2ccc3ncnc(Nc4ccc(F)cc4)c3c2)c1`, the concentration at half-maximal activity (AC50) was 7.94 µM (active).

With `Cn1cccc1C(=O)N1CCC[C@@]2(CCN(c3ccncc3)C2)C1`, the half-maximal activity concentration (AC50) was 1 µM (active).

In the case of `Cc1ccc(C2C3=C(CCCC3=O)Nc3nc(SCC(=O)NCc4ccco4)[nH]c(=O)c32)cc1` (configuration not stated), the AC50 is 7.94 µM (active).

In the case of `CCCCOC(=O)C1=C(C)Nc2ncnn2C1c1cc(OC)ccc1OC` (configuration not stated), the AC50 was 7.08 µM (active).

As for `COc1cccc(Nc2ncc3nc(C)c(=O)n(CCC#N)c3n2)c1`, the AC50 was 12.6 µM (active).

In the case of `Cc1ccc(C)c(NC(=O)c2ncn[nH]2)c1`, the concentration at half-maximal activity (AC50) is 14.1 µM (active).

For the compound `O=C(COc1cccc2ccccc12)NNC(=O)c1cccs1`, the AC50 was 25.1 µM (active).

As to `Cc1ccc(OC(=O)c2cccc(C(=O)Oc3ccc(C)cn3)n2)nc1`, the AC50 entry was “inactive”.

For `Cn1cnc([N+](=O)[O-])c1Sc1nc(N)nc2c1ncn2Cc1ccccc1`, the activity, negative = inhibition was -11.4% [at 11.4 µM] (inactive).

With `FC(F)(F)c1cc(Sc2ccccc2)nc(-c2ccccn2)n1`, the activity, negative = inhibition was 22.3% [at 11.4 µM] (inactive).

On to `CN(C)c1ccc(-c2nc(NCc3cccnc3)c3ccccc3n2)cc1`, for which the AC50 was 2 µM (active).

For `COCCn1c(=O)c(C)nc2cnc(N3CCN(C)CC3)nc21`, the AC50 entry is “inactive”.

`c1ccc(CNc2ncnc3ccc(-c4ccc5c(c4)OCO5)cc23)cc1`: the concentration at half-maximal activity (AC50) was 2 µM (active).

As to `FC(F)(F)c1ccccc1-c1ccc2ncnc(NC3CC3)c2c1`, the concentration at half-maximal activity (AC50) was 1.58 µM (active).

Regarding `COc1ccccc1N1CCN(CCCCNC(=O)c2ccc3ccccc3c2)CC1`, the activity, negative = inhibition was -28% [at 25.6 µM] (inactive).

For orientation: AC50 means the midpoint of the concentration-response curve, whichever way the signal moves.
